Results on 7 compounds are retold here after PubChem BioAssay (Tox21).

A short description of test [1]: Nuclear factor erythroid 2-related factor 2/antioxidant responsive element (Nrf2/ARE) small molecule agonists: qHTS cell viability counter screen in human keratinocytes (AID 1919968; active = well fitted curve in the direction sought with a large enough effect in the repeat runs; an effect the other way counts as inactive or inconclusive; note: nearly all actives have a fitted effect of over 55% in size; note: potency is the fitted concentration of half-maximal effect). A digest of the protocol:
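In human HaCaT keratinocytes stably expressing an ARE-driven luciferase, compound exposure lasted 23 h at 37 C under 5% CO2. Viable cells are quantified with a protease-based fluorogenic reagent (CellTiter-Fluor) read 1 h after addition.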
In general terms: In qHTS, concentration-response curves come from the screen itself.

Test [2] in a line: Nuclear factor erythroid 2-related factor 2/antioxidant responsive element (Nrf2/ARE) small molecule agonists: luciferase reporter gene qHTS assay in human keratinocytes (AID 1919969). Note: nearly all actives have a fitted effect of over 35% in size.
Test [3] is described as follows: G protein-coupled receptor (GPCR) small molecule agonists, calcium flux assay: HEK293 wild type cell line counter screen (AID 1920065). In outline:
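Fluorescence intensity signals activation. After overnight (18 h) culture and a 1 h calcium dye load at 37 C, compounds are added by pin tool and the plate read at 480/540 nm for 3 min in 1 s steps.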

Test [4] is described as follows: p53 small molecule agonists, cell-based qHTS assay with human liver microsomes (AID 1963577).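 Note: p53 response element beta-lactamase reporter cells with liver microsomes plus NADPH.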 In outline:
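HLM-supplemented p53RE-bla reporter assay: 16 h compound exposure at 37 C, microsomes and NADPH each 0.5 mg/mL final, read by fluorescence intensity.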

Test [5] in a line: p53 small molecule agonists, cell-based qHTS assay with rat liver microsomes (AID 1963578). A digest of the protocol: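 Quantitative HTS of the Tox21 10K library: p53RE-bla cells, rat liver microsomes plus NADPH at 0.5 mg/mL final each, 16 h at 37 C, beta-lactamase fluorescence detection.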
Test [6] in a line: p53 small molecule agonists, cell-based qHTS assay with human liver microsomes: qHTS cell viability counter screen (AID 1963579). Note: nearly all actives have a fitted effect of over 45% in size. In outline:
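Viability of p53RE-bla cells is measured as CellTiter-Glo luminescence following a 16 h, 37 C incubation with compound, liver microsomes from human donors and NADPH.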

Test [7] is described as follows: p53 small molecule agonists, cell-based qHTS assay with rat liver microsomes: qHTS cell viability counter screen (AID 1963580). Note: nearly all actives have a fitted effect of over 45% in size. A digest of the protocol:
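Luminescent ATP readout (CellTiter-Glo, 30 min at room temperature) reports viability of p53RE-bla HCT-116 cells after 16 h at 37 C with test compounds under metabolic activation by rat liver microsomes and NADPH at 0.5 mg/mL final each.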

Test [8] in a line: p53 small molecule agonists, cell-based qHTS assay: qHTS cell viability counter screen (AID 1963581). Note: nearly all actives have a fitted effect of over 45% in size. In outline: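 Luminescence from CellTiter-Glo, reflecting ATP content, serves as the cytotoxicity measure; it is taken after the 2 h reporter substrate step in HCT-116 p53RE-bla cells dosed for 16 h at 37 C.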
For test [9], the target named is 5-hydroxytryptamine receptor 2A (Homo sapiens) (UniProt P28223). Description: 5-hydroxytryptamine receptor 2A (HTR2A) small molecule antagonists, cell-based qHTS assay (AID 1963586). Note: nearly all actives have a fitted effect of over 45% in size. A digest of the protocol: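 CHO cells stably expressing human HTR2A were plated for 18 h at 37 C, then loaded with calcium dye for 1 h. Compounds were preincubated 5 min at room temperature before DOI (4 nM solution) was added. Kinetic fluorescence was read for 3 min.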
Chain of 5-hydroxytryptamine receptor 2A (Homo sapiens) (P28223 whole entry, looked up): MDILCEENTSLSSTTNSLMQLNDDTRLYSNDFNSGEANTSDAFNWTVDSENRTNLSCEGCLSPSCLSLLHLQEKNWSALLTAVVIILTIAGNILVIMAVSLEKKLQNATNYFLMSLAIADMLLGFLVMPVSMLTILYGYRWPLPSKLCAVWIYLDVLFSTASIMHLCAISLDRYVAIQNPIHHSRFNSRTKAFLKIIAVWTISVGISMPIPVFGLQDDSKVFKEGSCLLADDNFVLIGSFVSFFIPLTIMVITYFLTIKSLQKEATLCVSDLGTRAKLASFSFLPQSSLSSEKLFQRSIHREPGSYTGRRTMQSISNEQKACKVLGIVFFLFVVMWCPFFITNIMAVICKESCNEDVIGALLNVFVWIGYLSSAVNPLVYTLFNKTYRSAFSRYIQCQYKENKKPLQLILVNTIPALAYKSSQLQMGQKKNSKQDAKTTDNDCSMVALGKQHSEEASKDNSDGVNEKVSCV

Test [10] shares this target. Description: 5-hydroxytryptamine receptor 2A (HTR2A) small molecule agonists, cell-based qHTS assay (AID 1963587). Note: nearly all actives have a fitted effect of over 30% in size. Note: potency is the fitted concentration of half-maximal effect. In outline: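 HTR2A-CHO cells, plated 18 h at 37 C/5% CO2, dye-loaded 1 h at 37 C; compounds in DMSO added by pin tool (agonist mode). Intracellular calcium flux read as kinetic fluorescence on FDSS over 2 min at 1 s intervals.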
The target in test [11] is Muscarinic acetylcholine receptor M1 (Homo sapiens) (UniProt P11229). As to the kind of experiment: Cholinergic receptor muscarinic 1 (CHRM1) small molecule antagonists, cell-based qHTS assay (AID 1963588). Note: nearly all actives have a fitted effect of over 40% in size. A digest of the protocol: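 Compounds were tested at 15 concentrations in three independent runs. Dye-loaded CHRM1-CHO cells were exposed 5 min at room temperature before stimulation by acetylcholine added at 50nM. Intracellular calcium was read kinetically on FDSS for 3 min.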
Chain of Muscarinic acetylcholine receptor M1 (Homo sapiens) (P11229 whole entry, looked up): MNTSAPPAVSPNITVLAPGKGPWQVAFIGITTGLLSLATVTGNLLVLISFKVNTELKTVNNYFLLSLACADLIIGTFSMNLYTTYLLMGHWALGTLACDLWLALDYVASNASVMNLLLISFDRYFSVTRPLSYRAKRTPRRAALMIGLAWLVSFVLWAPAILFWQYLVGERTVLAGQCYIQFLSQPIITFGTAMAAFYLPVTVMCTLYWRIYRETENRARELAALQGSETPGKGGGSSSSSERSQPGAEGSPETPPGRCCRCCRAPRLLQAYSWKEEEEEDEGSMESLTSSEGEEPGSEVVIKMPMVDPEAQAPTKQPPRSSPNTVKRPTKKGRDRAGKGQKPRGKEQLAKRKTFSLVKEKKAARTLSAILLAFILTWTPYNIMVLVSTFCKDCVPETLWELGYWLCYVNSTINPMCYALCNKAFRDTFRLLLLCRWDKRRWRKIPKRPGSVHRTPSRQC

Test [12] has the same target. As to the kind of experiment: Cholinergic receptor muscarinic 1 (CHRM1) small molecule agonists, cell-based qHTS assay (AID 1963589). Note: nearly all actives have a fitted effect of over 35% in size. Note: potency is the fitted concentration of half-maximal effect. In outline:
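Fluorescent calcium dye reports M1 activation in stably transfected CHO cells. Compounds, 15 concentrations, added after 1 h dye loading at 37 C; kinetic reading at 1 sec intervals.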

The nature of test [13]: cAMP Responsive Elements (CRE) small molecule agonists, cell-based qHTS assay (AID 1963590). In outline:
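Compound exposure lasted 3 h at 37 C/5% CO2 in CRE-bla HEK 293T cells grown in assay medium with 10% dialyzed FBS and 25 mM HEPES. Reporter signal came from LiveBLAzer B/G FRET substrate, 2 h, room temperature.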

A short description of test [14]: cAMP Responsive Elements (CRE) small molecule antagonists, cell-based qHTS assay (AID 1963591; active = well fitted inhibition curve with a large enough effect in the signal ratio in the repeat runs, not every such curve was filed as active; the % refers to the signal ratio). A digest of the protocol:
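Stimulation used NKH477 at a final 0.25 uM for 3 h in compound-treated CRE-bla HEK293T cells, seeded 18 h beforehand. Reporter activity was measured with LiveBLAzer B/G FRET substrate after 2 h at room temperature.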

The target of test [15] is Beta-2 adrenergic receptor (Homo sapiens) (UniProt P07550). As to the kind of experiment: Adrenergic beta2 receptor (ADRB2) small molecule antagonists, cell-based qHTS assay (AID 1963592). Note: series mostly up to about 92 µM; nearly all actives have a fitted effect of over 50% in size. A digest of the protocol:
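Assay format: CHO-ADRB2 cells, 18-20hr seeding at 37C/5% CO2, then compound plus 1nM isoproterenol agonist mix for 0.5hr RT. Homogeneous time-resolved fluorescence cAMP detection after 1hr, expressed as 665/615 nm ratio.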

Test [16] has the same target. Description: Adrenergic beta2 receptor (ADRB2) small molecule agonists, cell-based qHTS assay (AID 1963593).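 Note: CHO cells stably overexpressing human ADRB2.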 In outline: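 CHO cells stably over-expressing ADRB2 were plated overnight at 37C, then dosed with compounds plus a stimulation mix containing 100uM IBMX and 25uM Ro-20-1724 for 0.5hr at room temperature. cAMP was measured by HTRF competition, 1hr.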
In test [17] the target is D(2) dopamine receptor (Homo sapiens) (UniProt P14416). Description: Dopamine D2 receptor (DRD2) small molecule agonists, cell-based qHTS assay (AID 1963594). Note: nearly all actives have a fitted effect of over 35% in size. A digest of the protocol: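 HEK293 cells stably expressing DRD2 were cultured 24 h at 37 C, then given Ro20-1724 (0.1 mM final) and compounds for 10 min at room temperature. NKH477 (200nM) was then added for 30 min. cAMP was read by HTRF.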
Chain of D(2) dopamine receptor (Homo sapiens) (P14416 whole entry, looked up): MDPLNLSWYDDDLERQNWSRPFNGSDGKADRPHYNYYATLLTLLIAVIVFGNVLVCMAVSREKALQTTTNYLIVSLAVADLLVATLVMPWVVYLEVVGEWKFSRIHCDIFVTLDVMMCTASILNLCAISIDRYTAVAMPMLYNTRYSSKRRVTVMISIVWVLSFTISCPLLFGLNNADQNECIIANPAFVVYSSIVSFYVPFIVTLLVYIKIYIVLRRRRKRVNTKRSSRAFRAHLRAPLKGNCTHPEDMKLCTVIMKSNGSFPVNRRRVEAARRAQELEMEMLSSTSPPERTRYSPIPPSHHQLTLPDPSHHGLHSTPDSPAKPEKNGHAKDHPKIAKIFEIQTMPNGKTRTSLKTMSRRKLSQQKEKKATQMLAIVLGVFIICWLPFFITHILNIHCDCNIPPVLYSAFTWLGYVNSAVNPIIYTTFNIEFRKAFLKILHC

The target is the same in test [18]. As to the kind of experiment: Dopamine D2 receptor (DRD2) small molecule antagonists, cell-based qHTS assay (AID 1963595; active = well fitted inhibition curve with a large enough effect in the signal ratio in the repeat runs, with a control signal flat; the % refers to the signal ratio). In outline: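 DRD2-HEK293; 0.1 mM Ro20-1724; cpd 10 min RT; NKH477 200 nM + quinpirole 12 nM, 30 min RT; HTRF cAMP (cAMP-d2/anti-cAMP cryptate), 665/620 nm ratio after 1 h.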
For test [19], the target named is KiSS-1 receptor (Homo sapiens) (UniProt Q969F8). Description: Human kisspeptin (KISS1R) small molecule agonists, calcium flux assay in KISS1R-HEK293 cells (AID 1920064; active = well fitted curve in the direction sought with a large enough effect in the repeat runs; an effect the other way counts as inactive or inconclusive). In outline: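 Concentration-response testing used 15 concentrations in triplicate on human KISS1R-expressing HEK293 cells. Calcium-dependent fluorescence (Ex/Em 480/540) was followed kinetically for 3 min after compound transfer.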
Chain of KiSS-1 receptor (Homo sapiens) (Q969F8 whole entry, looked up): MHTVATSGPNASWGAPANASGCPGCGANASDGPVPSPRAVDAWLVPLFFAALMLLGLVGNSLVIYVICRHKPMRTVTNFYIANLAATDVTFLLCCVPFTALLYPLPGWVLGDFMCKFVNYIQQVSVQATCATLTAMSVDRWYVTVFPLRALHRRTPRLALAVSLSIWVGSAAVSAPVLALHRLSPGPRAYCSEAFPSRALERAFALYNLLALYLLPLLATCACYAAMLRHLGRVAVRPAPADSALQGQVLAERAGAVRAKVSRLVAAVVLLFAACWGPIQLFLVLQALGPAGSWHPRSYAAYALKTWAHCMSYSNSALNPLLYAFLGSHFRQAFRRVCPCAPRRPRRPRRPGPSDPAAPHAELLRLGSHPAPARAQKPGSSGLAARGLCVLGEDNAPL

Test [20] can be described thus: p53 small molecule agonists, cell-based qHTS assay (AID 1963582; active = well fitted activation curve with a large enough effect in the signal ratio in the repeat runs, not every such curve was filed as active; the % refers to the signal ratio). In outline:
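After plating, p53RE-bla cells sat 5 h in the incubator; compounds or DMSO vehicle were pinned in; a 16 h incubation at 37 C followed; FRET substrate was added and, 2 h later at RT, fluorescence was measured.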

Results filed as inconclusive are left out. Some structures have more than one record in an assay (separate samples or runs), and their calls can disagree. Activity calls are given as the source filed them. Unless noted, calls come from the whole dose curve.

Chain of Beta-2 adrenergic receptor (Homo sapiens) (P07550 whole entry, looked up): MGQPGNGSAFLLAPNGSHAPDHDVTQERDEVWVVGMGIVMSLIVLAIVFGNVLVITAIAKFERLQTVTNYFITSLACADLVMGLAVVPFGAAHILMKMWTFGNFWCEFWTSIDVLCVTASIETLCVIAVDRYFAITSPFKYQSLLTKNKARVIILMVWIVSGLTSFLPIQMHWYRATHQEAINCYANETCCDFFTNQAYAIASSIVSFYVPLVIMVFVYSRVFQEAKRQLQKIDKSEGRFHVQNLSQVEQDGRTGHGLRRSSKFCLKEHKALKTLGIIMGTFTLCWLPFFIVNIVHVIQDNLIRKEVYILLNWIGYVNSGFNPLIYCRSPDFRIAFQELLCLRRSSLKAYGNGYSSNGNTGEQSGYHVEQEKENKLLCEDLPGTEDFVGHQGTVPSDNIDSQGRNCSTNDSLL

On to `COCCl`, for which the Potency entry in test [1], in test [2], in test [3], in [4], in test [5] and in test [6] was “inactive” in each case. The Potency entry in test [7], in [8], in test [9], in test [11], in test [13] and in test [14] was “inactive” throughout. Moreover, the Potency entry in test [15], in test [16], in test [17] and in test [18] was “inactive” in each case. Moreover, the Potency in [10] is 22.7 µM (active) and inactive; in [12], 50.9 µM (active) and inactive.

Regarding `C(=NC1CCCCC1)=NC1CCCCC1`, the Potency in [1] was 54.8 µM (active). Besides, the Potency entry in test [19], in test [3], in [4], in test [5], in [6] and in test [7] was “inactive” in each case. The Potency result in test [8], in [20], in test [9], in test [10], in [11] and in test [12] was “inactive” throughout. The Potency result in test [13], in [14], in [15], in test [16], in test [17] and in test [18] was “inactive” throughout.

Consider `O=c1ccc(=O)[nH][nH]1`, for which the Potency result in test [1], in [19], in test [3], in test [4], in test [5] and in test [6] was “inactive” in each case. For the same compound, the Potency entry in test [7], in test [8], in test [20], in [9], in test [10] and in test [11] was “inactive” in each case. Besides, the Potency entry in test [13], in test [14], in [15], in test [17] and in test [18] was “inactive” throughout.

Regarding `OCCCCO`, the Potency result in test [1], in test [19], in [3], in test [4], in test [5] and in test [6] was “inactive” throughout. The Potency result in test [7], in test [8], in test [9], in test [10], in [11] and in test [12] was “inactive” in each case. Further, the Potency entry in [13], in test [14], in test [15], in [16] and in test [17] was “inactive” in each case.

Consider `CCN(CC)Cc1nccn1-c1ccc([N+](=O)[O-])cc1C(=O)c1ccccc1Cl`, for which the Potency result in test [1], in test [19], in test [3], in test [4], in test [5] and in test [6] was “inactive” throughout. The Potency result in test [7], in test [8], in test [20], in [9], in test [10] and in [11] was “inactive” throughout. Moreover, the Potency entry in test [12], in [13], in [14], in [15], in test [16] and in test [17] was “inactive” each time. Moreover, the Potency entry in test [18] was “inactive”.

Regarding `CC(C)C(C)(N)C#N` (centres undefined), the Potency entry in test [1], in test [19], in test [3], in test [4], in [5] and in test [6] was “inactive” each time. For the same compound, the Potency entry in test [7], in [8], in test [9], in test [10], in test [11] and in test [12] was “inactive” each time. The Potency result in test [13], in [14], in test [15] and in test [17] was “inactive” in each case.

`C=CC(=O)OCC(CC)CCCC` (centres undefined): the Potency entry in [1], in test [19], in test [3], in test [4], in [5] and in [6] was “inactive” throughout. For the same compound, the Potency result in [7], in test [8], in [20], in [9], in test [10] and in test [11] was “inactive” in each case. In addition, the Potency result in test [12], in [13], in [14], in [15], in test [17] and in test [18] was “inactive” in each case.
